In PubChem BioAssay AID2099 (Broad Institute, 2009):
Among all 330,000 compounds or so, about 230 (0.07%) were called active. For the sample, actives were picked, then their nearest neighbours and some compounds at random. A number with no mark means an inactive call.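 The calls were made as follows: active = more than half of a compound's replicate wells show inhibition beyond 50%, single wells judged on their own value; inconclusive = some, but no more than half, of replicates pass 50% inhibition; inactive = no replicate passes 50% inhibition.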

These molecules were tested against Lysine-specific demethylase 4C (Homo sapiens) (UniProt Q9H3R0) (assay: JMJD2C H3K9me3 demethylation blockers – biochemical, fluorescence, DELFIA europium, primary screen (AID 2099;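 also: signal counts dimethyl H3K9 product captured on neutravidin plate; 0% = median of DMSO wells and 100% = 0.3 times that DMSO median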)). Conditions: GST-JMJD2C(1-420) H3K9me3 demethylation, at 2.35 µM, hits give high values.
Lysine-specific demethylase 4C (Homo sapiens), sequence (Q9H3R0 1-420 limits assumed): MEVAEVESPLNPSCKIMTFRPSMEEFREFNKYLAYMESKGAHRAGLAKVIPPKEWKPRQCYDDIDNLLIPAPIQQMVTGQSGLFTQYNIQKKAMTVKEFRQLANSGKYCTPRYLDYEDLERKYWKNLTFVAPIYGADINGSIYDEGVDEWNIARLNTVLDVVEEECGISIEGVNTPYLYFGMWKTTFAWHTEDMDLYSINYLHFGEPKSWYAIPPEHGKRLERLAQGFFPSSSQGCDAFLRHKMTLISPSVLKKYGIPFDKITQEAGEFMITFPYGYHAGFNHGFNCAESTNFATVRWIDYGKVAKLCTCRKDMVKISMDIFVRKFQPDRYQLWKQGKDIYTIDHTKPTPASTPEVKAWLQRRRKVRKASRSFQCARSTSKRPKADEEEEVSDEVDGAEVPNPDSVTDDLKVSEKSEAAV

| Compound | inhibition |
| --- | --- |
| N#Cc1c(/N=C/N2CCCC2)oc(-c2ccccc2)c1-c1ccccc1 | -7.68% |
| CN1CCN(CC#CCC2(O)c3ccccc3-c3ccccc32)CC1 | -1.35% |
| CC(C)=CCN1CCN(Cc2cc3ccccc3[nH]2)CC1CCO (stereo not drawn) | -4.87% |
| COc1ccccc1C(=O)Nc1cccc(C(=O)N2CCOCC2)c1 | 4.92% |
| O=C(CCCOc1ccccc1)NCc1ccco1 | 8.15% |
| CCC(C)(C(=O)NC1CCCCC1)N(C)C(=O)c1ccc2c(c1)OCO2 (stereo not drawn) | 10.3% |
| CCOc1ccc(NC(=O)CN(C)CC(=O)NC(C)c2ccccc2)cc1OCC (stereo not drawn) | 2.69% |
| Cc1ccc2nc(-c3ccc(NC(=O)CN(C)S(=O)(=O)c4ccccc4)cc3)sc2c1 | -15.6% |
| CN(C(=O)c1ccccn1)c1nnc(-c2ccccn2)s1 | 58.4% (active) |
| O=C(N/C(=C\c1ccc([N+](=O)[O-])cc1)C(=O)N1CCOCC1)c1cccc(Br)c1 | -3.44% |
| CCCC(=O)N1CCN(c2nnc(-c3ccc(C)cc3)c3ccccc23)CC1 | -13.5% |
| O=C(O)CCCn1cc(NC(=O)COc2cccc(Cl)c2)cn1 | -414% |
| COc1ccc(C)cc1S(=O)(=O)Nc1cc2c3c(c1)CCC(=O)N3CCC2 | -0.171% |
| c1cc(-c2nn[nH]n2)ccc1CN1CCCCC1 | 12.9% |
| CC(C)(C)NC(=O)NC(=O)CN1CCC(Cc2ccccc2)CC1 | -22.7% |
| CCCCN1CCNC1=S | 0.223% |
| COc1ccc(NC(=O)C2CCC(CNc3c(N4CCCCC4)c(=O)c3=O)CC2)c(OC)c1 (stereo not drawn) | -6.37% |
| CC(C)N(Cc1nnc(-c2ccc(Cl)cc2)o1)C(=O)C1=COCCO1 | 0.031% |
| CCCCn1c(N)c(N(CCOC)C(=O)c2cccc(S(=O)(=O)N(C)c3ccccc3)c2)c(=O)[nH]c1=O | -2.28% |
| COc1ccc(C(CC(=O)c2ccccc2)S(=O)(=O)c2ccccc2)cc1 (stereo not drawn) | -0.656% |
| Cc1ccc(CSc2nc3[nH]ncc3c(=O)[nH]2)cc1 | -14.5% |
| COC(=O)c1cc(C(=O)NC(C)C2CC3CCC2C3)cc([N+](=O)[O-])c1 (stereo not drawn) | -12.5% |
| CCOc1ccc(-n2c(N)c(C(=O)NCC3CCCO3)sc2=S)cc1 (stereo not drawn) | -1.83% |
| COCc1cc(C)nc2sc3c(=O)n(-c4cccc5ccccc45)nnc3c12 | -7.85% |

| Compound | inhibition |
| --- | --- |
| COc1ccccc1CCC(=O)NNC(=O)c1ccncc1 | -2.82% |
| COc1cc(CN(C)Cc2nc3cc(C(F)(F)F)ccc3c(=O)[nH]2)ccc1OC(F)F | -0.492% |
| Cc1nnc(SC(C(=O)c2ccccc2)c2ccccc2)[nH]c1=O (stereo not drawn) | -3.86% |
| CC1CN(C(=O)COC(=O)c2cccc(NS(=O)(=O)c3ccccc3)c2)CC(C)O1 (stereo not drawn) | -11.9% |
| COc1cccc(CN(C)C(=O)CC23CC4CC(CC(C4)C2)C3)c1OC | 8.93% |
| Cc1ccc(NS(=O)(=O)c2ccc(F)cc2)nc1 | -1.74% |
| O=C(NCc1ccccc1Cl)NC(=O)c1csc([N+](=O)[O-])c1 | -1.75% |
| CCC(c1nnc(SCC(=O)NNC(=O)c2ccccc2)n1Cc1ccccc1)N(C)C (stereo not drawn) | 24.1% |
| Nc1nc(SCC(=O)Nc2cc(C(F)(F)F)ccc2Cl)[nH]c(=O)c1NC(=O)c1ccco1 | 6.68% |
| CCN1N=C(c2ccccc2)CCC1=O | 2.88% |
| CCc1ccc[n+](-c2nc([O-])sc2C=O)c1 | 22.8% |
| CCc1ccc(-c2nnn(Cc3nc4ccccc4s3)n2)cc1 | 51.2% |
| CC1CCN(C(=O)/C(=C\c2ccccc2F)NC(=O)c2ccccc2)CC1 | 0.57% |
| Cc1nc2nc(SCC(=O)Nc3cccc(F)c3)[nH]c2cc1Br | 6.95% |
| O=[N+]([O-])c1ncc(Br)cc1Nc1ccccc1 | -32.6% |
| CC(=O)NC1=NN(C(C)=O)C(C)(c2ccc(Cl)s2)S1 (stereo not drawn) | -13.4% |
| Cc1ccc(C)c(NC(=O)CCC(=O)N/N=C2/CC(=O)CC(C)(C)C2)c1 | 3.28% |
| CCOc1cnc(-c2c(-c3ccccc3Cl)noc2C)o1 | 0.379% |
| C=CCc1cc(S(=O)(=O)c2ccc(O)c(CC=C)c2)ccc1O | 11.5% |
| CC(C)(C)n1nnc(CCc2nnn(C(C)(C)C)n2)n1 | 4.71% |
| CCc1c(C)nc2c(OC)cccc2c1Cl | 8.11% |
| O=c1c2sccc2nc(SCc2cc(=O)n3ccccc3n2)n1-c1ccc(Br)cc1 | -3.21% |
| O=C(NCc1ccc(F)cc1)C(c1ccccc1)N(C(=O)c1csnn1)C1CC1 (stereo not drawn) | -35.4% |
| Cc1nn(C)c(Cl)c1CN1CCC(Oc2ccc(C(=O)N3CCCC3)cc2)CC1 | 36.3% |

| Compound | inhibition |
| --- | --- |
| CCCCn1c(N)c(N(CC(C)C)C(=O)c2cccc(S(=O)(=O)N3CC(C)OC(C)C3)c2)c(=O)[nH]c1=O (stereo not drawn) | -2.81% |
| Cc1ccc(NC(=O)Cn2cnc3c(OCc4ccccc4)ncnc32)cc1C | 3.36% |
| O=C(NCCNc1ccc([N+](=O)[O-])cc1)c1cccc2c(Br)cccc12 | 7.15% |
| CCc1ccc(N2CC(C(=O)N3CCCCCC3)CC2=O)cc1 (stereo not drawn) | 1.98% |
| Cc1ccnc(NC(=O)CCNS(=O)(=O)c2ccc(C)c(C)c2)c1 | 7.52% |
| Cc1cc(C)n(CCNC(=O)CC2C(=O)NCCN2Cc2ccc(C)o2)n1 (stereo not drawn) | -19.8% |
| Cc1cc(NC(=O)Nc2c[nH]c(=O)[nH]c2=O)ccc1Br | 53.4% (active) |
| CC(=O)Nc1ccc(NC(=O)CCN2C(=O)C3CC=CCC3C2=O)cc1 (stereo not drawn) | 3.08% |
| CCC(=O)NC(Nc1cc(C)ccn1)(C(F)(F)F)C(F)(F)F | -10.4% |
| CC(C)CN(C(=O)Cn1c(=O)cnc2ccccc21)C1CCS(=O)(=O)C1 (stereo not drawn) | 2.23% |
| O=S(=O)(NCCc1ccccn1)c1cc(Cl)cc(Cl)c1O | 6.23% |
| O=C(OCC1O[C@@H](OC(=O)c2cc(O)c(O)c(O)c2)[C@@H](OC(=O)c2cc(O)c(O)c(O)c2)[C@@H](OC(=O)c2cc(O)c(O)c(O)c2)[C@@H]1OC(=O)c1cc(O)c(O)c(O)c1)c1cc(O)c(O)c(O)c1 (stereo partly drawn) | 97.3% (active) |
| O=C(COc1ccc(Cl)cc1Cl)NCCCNC(=O)c1cnccn1 | -5.15% |
| CSc1ccccc1NC(=O)c1cc(C2CC2)on1 | 4.43% |
| O=C(Cc1cccs1)NCc1cccc(C(F)(F)F)c1 | 2.56% |
| O=C(N1CCCCC1)N1CCN(C(=O)N2CCCCC2)CC1 | -0.997% |
| CC(C)n1c(=S)[nH]c2cc(C(F)(F)F)ccc21 | 9.24% |
| Cc1cccc(-c2noc(CCC(=O)NC3CCCC3)n2)c1 | 54.2% (active) |
| O=c1ccc2c(-c3ccccc3S(=O)(=O)O)c3ccc(O)c(O)c3oc-2c1O | 79.5% (active) |
| Cc1cc(NC(=O)CCC(=O)N(Cc2ccccc2)C(C(=O)NC2CCCC2)c2ccc(C)o2)no1 (stereo not drawn) | -25.8% |
| CCCCN(CCCC)CCNC(=O)CN1C(=O)COc2ccc(S(=O)(=O)N3CCOCC3)cc21 | -8.15% |
| O=C1c2ccccc2C(=O)N1CCOc1ccc(F)cc1 | -6.36% |
| CC(=O)Nc1ccc(NC(=O)C(C)OC(=O)C2CC(=O)N(CCc3ccccc3)C2)cc1 (stereo not drawn) | 0.0499% |
| COc1cccc(-c2nnc(N(C)C(=O)c3ccno3)s2)c1 | -39.9% |

| Compound | inhibition |
| --- | --- |
| O=C(N=C1SC2CS(=O)(=O)CC2N1c1ccccc1)c1ccccc1 (stereo not drawn) | 1.92% |
| CCc1ccc(-c2nnn(Cc3nn[nH]n3)n2)cc1 | 57.7% (active) |
| CN(CCCC(=O)Nc1nccs1)S(=O)(=O)c1ccc(Cl)cc1 | 9.62% |
| COc1cccc(OC)c1C(=O)OCC(=O)/C(C#N)=C(\C)N | -25.5% |
| CN(C)c1nc(N)nc(CSc2nnnn2-c2cccc3ccccc23)n1 | -13.8% |
| O=C1CCC(=O)N1CCOP1(=O)COc2ccccc2OC1 | 2.42% |
| CCCCn1c(N)c(N(CC)C(=O)/C=C/c2ccco2)c(=O)[nH]c1=O | -4.8% |
| Cc1[nH]c(C)c(S(=O)(=O)N2CCN(c3cccc(C(F)(F)F)c3)CC2)c1C(=O)N1CCCCC1 | 30% |
| Cc1ccccc1CN1C[C@@H]2C[C@@H](c3ccc4nsnc4c3)N3CCC[C@@]23C1=O | 10.6% |
| CCOC(=O)C1=C(COC(=O)[C@H](C)NS(=O)(=O)c2ccccc2F)NC(=O)NC1C (stereo partly drawn) | 0.99% |
| Cc1cc(C)c(S(=O)(=O)N2CCOCC2)cc1C | 8.81% |
| CC1CC(C)(C)CC2(C1)NC(=O)N(CC(=O)Nc1nccs1)C2=O (stereo not drawn) | 12% |
| CC(C)Cn1c(N2CCN(C(=O)/C=C/c3ccccc3)CC2)nc2ccccc21 | 12% |
| COc1ccccc1NC1=NC(c2ccc(Cl)cc2)N=C(N)N1 (stereo not drawn) | 0.933% |
| COc1cc2nc(CN(C)Cc3ccc(F)cc3)[nH]c(=O)c2cc1OC | -7.12% |
| CCOc1ccccc1NC(=O)NC1CCCCCCC1 | 3.73% |
| Cn1ccnc1-c1nnn(-c2ccc(F)cc2)n1 | 1.58% |
| COc1ccc(F)c(-c2nc(CN3CCC(c4ccccc4)CC3)c(C)o2)c1 | -8.87% |
| Cc1ccccc1NC(=O)N1CCCC1C(=O)NCc1ccccc1 (stereo not drawn) | 5.47% |
| O=C(NCc1cccs1)c1ccc(CS(=O)Cc2ccccc2Cl)o1 (stereo not drawn) | -4.03% |
| CN1C(=O)c2ccccc2C(C(=O)NCCCN2CCCC2)C1c1c[nH]c2ccccc12 (stereo not drawn) | -5.55% |
